High-throughput results: PubChem BioAssay, Broad Institute
aSyn UTR act: Activators via SNCA 5'UTR binding, MLPCN | alpha-synuclein 5'UTR reporter, activators screen | activity score, % (tested at 7.5 µM), hits read low | 300,000 tested, 7.1% active | AID 1814; in the data active = activity score below about -60%
* hit, by the source's call. These entries were drawn from the full list.

SMILES | aSyn UTR act
COc1cccc(NC(=O)/C=C/c2ccccc2[N+](=O)[O-])c1 | -202*
COc1ccc(NC(=O)c2sc(SC)nc2N)cc1 | -197*
CCOc1ccc(OCCN2C(=O)c3ccccc3C2=O)cc1 | -94*
CN(C)/C=N/c1nc(-c2ccc3c(c2)OCO3)cs1 | -171*
O=C(/C=C/c1ccccc1)c1ccc2c(c1)OCO2 | -206*
COCc1nc(-c2ccc(-c3ccc(C)cc3)nc2OC)no1 | -190*
CCC(=O)Nc1nonc1-c1nc2ccccc2n1Cc1cccc2ccccc12 | 67
CCC(C)(C)NC(=S)Nc1ccc(-c2nc3ccc(C)cc3s2)cc1 | -79*
COc1ccc(/C(C)=N/NC(=O)c2ccccc2N)cc1 | -92*
COc1ccccc1C(=O)C1CCCN(C(=O)Nc2ccccc2F)C1 (stereo not given) | -64*
Cc1ccc(-n2c(C)cc(/C=C3\SC(=O)NC3=O)c2C)cc1 | -174*
Oc1ccc(N=Nc2ccccc2)cc1 | -145*
O=c1nc2sc3ccccc3n2c(=O)n1-c1ccc(Cl)cc1 | -189*
Cc1nn(-c2ccccc2Cl)c(Cl)c1/C=N/Nc1cccc(C(=O)O)c1 | 103
Nc1c(C(=O)Nc2ccccc2F)sc2nc(-c3cccnc3)ccc12 | -88*
N=c1n(N)c2ccccc2n1CC(=O)c1ccc(Br)cc1 | -109*
CSc1cccc(NC(=O)c2[nH]c(C)c(C(C)=O)c2C)c1 | -139*
CCOc1ccc(NC(=O)Nc2ccc3nccnc3c2)cc1 | -96*
O=C(/C=C/c1ccccc1)NC(=O)c1ccccc1O | -157*
CCSc1ccc(NC(=O)c2cccnc2)cc1 | -66*
O=C(NNC(=S)NC1CCCCC1)c1ccc(Cl)s1 | -62*
Cc1ccc(/C=N\NC(=O)c2csnn2)cc1 | -69*
O=C(Cc1sc(Nc2ccccc2)nc1-c1ccccc1)NCc1ccccc1 | -123*
CC(C)COC(=O)c1ccc(NC(=O)C2C3CCC(C3)C2C(=O)O)cc1 (stereo not given) | -131*
O=c1oc2ccccc2cc1-c1ccccc1 | -118*
SMILES | aSyn UTR act
Cc1cc(C)n(-c2nnc(NC34CC5CC(CC(C5)C3)C4)nn2)n1 | -172*
O=C(OCn1ncc(Cl)c(Cl)c1=O)c1ccc(C(F)(F)F)cc1 | -117*
Cc1ccc(Nc2nc3c(c(=O)[nH]2)CCCC3)cc1 | -143*
COc1cc(C=O)ccc1OCCCOc1ccccc1[N+](=O)[O-] | -95*
O=C(CSc1nnc(-c2ccccc2)o1)Nc1ccccc1F | 74
O=C(CCN1C(=O)/C(=C/c2cccs2)SC1=S)N1CCCCC1 | -90*
CC1CCc2onc(C(=O)NCc3ccco3)c2C1 (stereo not given) | -64*
COc1ccc(C(=O)Cn2c(=N)n(C)c3ccccc32)cc1 | -62*
O=C(NCC(=O)N1CCN(c2ncccn2)CC1)c1cccs1 | -66*
O=C(NCc1cccnc1)c1ccc(-c2ccccc2[N+](=O)[O-])o1 | -64*
O=C(Oc1ccc(Cl)cc1)N1CCCCC1 | -110*
C=CCOc1c(OC)cc(/C=N/Nc2cccc(C(=O)O)c2)c(Br)c1Br | -177*
Cc1ccn2c(c1)nc(=S)n2C(=O)c1ccco1 | -202*
CC(=O)c1cccc(NC(=O)c2cc(=O)c3ccccc3o2)c1 | -62*
Cc1ccc(-c2cc(-c3cccc(F)c3)n[nH]2)c(O)c1 | -154*
Cc1cc(NC(=O)CC2CCCC2)ccc1Br | -123*
CCN(CC)c1ccc(/C=N/N2CCOCC2)cc1 | -152*
O=C(Nc1ccc(CN2CCOCC2)cc1)c1ccc(Br)cc1 | -173*
CCC(=O)Nc1ccc(NC(=O)c2ccco2)c(OC)c1 | -142*
COc1ccc2c(c1)CCC/C2=N\Nc1nc(C(=O)NN)cs1 | -92*
Nc1nc(-c2ccc(Br)s2)c(Br)s1 | -77*
CC(C)CC1NC(=O)N(CC(=O)c2ccc3c(c2)OCCO3)C1=O (stereo not given) | -115*
COc1ccc(-c2cc(C(=O)N3CCCCCC3)no2)cc1 | -85*
Cc1ccccc1OCc1nc(-c2ccc(NC(=O)c3ccc4c(c3)OCO4)cc2)no1 | -109*
Cc1ccc(C)c(NC(=O)c2ccccc2O)c1 | -96*
SMILES | aSyn UTR act
COc1ccc(-n2c(/C=C3\C(=O)N(C)c4ccccc43)nc3ccccc3c2=O)cc1 | -107*
COc1cc(NC(=O)Cn2ncc(Cl)c(Cl)c2=O)c(C)cc1[N+](=O)[O-] | 121
O=C(CSc1nnnn1Cc1ccccc1)c1ccccc1 | -67*
CCOc1nc(NCc2ccco2)nc(Nc2ccccc2F)n1 | -108*
Fc1ccc(OCc2nnc(-c3ccccc3Br)o2)c(Cl)c1 | -151*
Cc1ccc(NC(=O)Cc2noc3ccccc23)cc1 | -173*
N#Cc1cn(-c2ccccc2)nc1-c1ccccc1 | -78*
COc1ccccc1NC(NC(=O)c1ccco1)C(=O)c1ccccc1 (stereo not given) | -85*
Cc1cc2nc(/C=C/c3cccnc3)[nH]c2cc1C | 92
Cc1occc1C(=O)NNC(=S)Nc1ccccc1 | -88*
COc1ccc(/C(C)=N/Nc2ccc(C(=O)O)cc2)cc1OC | -137*
COc1ccc(NC(=O)c2cc(C)nn2-c2ccccc2)cc1 | -73*
CCCCNc1ncnc2c1cnn2-c1ccccc1 | -260*
O=C(/C=C/c1ccco1)Nc1ccc2nc3n(c(=O)c2c1)CCCC3 | -176*
O=C(Nc1cccc2nsnc12)c1cccs1 | -143*
CC(C)c1ccc(C(=O)N/N=C/c2cccc(Cl)c2Cl)cc1 | -66*
CCCC1CC(=O)OC1(C)C(=O)CSc1n[nH]c(-c2ccccc2)n1 (stereo not given) | -66*
COCCn1c(C)cc(C(=O)CSc2nc3ccccc3s2)c1C | 53
C[C@H]1C=CC(=O)O[C@H]1c1ccccc1 | -142*
CC(C)(C)c1ccc(OCC(=O)O/N=C(\N)c2ccncc2)cc1 | -77*
Cc1cc(C)n2nc(Nc3ccccc3)cc2n1 | -165*
N/C(=N\OCc1ccc([N+](=O)[O-])cc1)c1ccccn1 | 112
CCCOc1cccc(C(=O)Nc2ccc3c(c2)OCCO3)c1 | -62*
COc1ccc(OC)c2sc(N(CCCN(C)C)C(=O)c3ccc(S(=O)(=O)N4CCc5ccccc5C4)cc3)nc12 | 100
CNCc1cc(Cl)cc(OC)c1OC(C)C | -81*
SMILES | aSyn UTR act
COc1ccc(C(=O)NCCSc2ccccc2)cc1OC | -129*
C(=N\n1cnnc1)/c1cccc(OCCOc2ccccc2)c1 | -65*
CC1CCCC(C)N1C(=O)c1cc(-c2ccc3c(c2)OCO3)on1 (stereo not given) | -131*
ONC(=Nc1ccc(Cl)cc1)c1ccc(Cl)cc1 | -100*
Clc1ccc(Nc2nc(-c3cccnc3)cs2)cc1 | -146*
Fc1cccc(NC(=S)NNc2ccccc2)c1 | -140*
O=C(NC(=S)NCCC1=CCCCC1)c1ccc(Br)o1 | -115*
N#Cc1ccc(-c2csc(NC3=NCCCCC3)n2)cc1 | -73*
Nc1ccc(C(=O)N/N=C/c2cn(Cc3ccccc3F)c3ccccc23)cc1 | 72
COC(=O)c1ccc2[nH]c(C(C)(C)O)c(C)c2c1 | -94*
CCOc1ccc(NC(=S)NCCCn2ccnc2)cc1 | -77*
CCOc1ccc(NC(=O)N2CCC(c3ccc(C)cc3)C2)cc1 (stereo not given) | -67*
